For some of these results: Entries with a potency or affinity are not part of this list.
Tests used:
Design in all cases: scale not given: direction of the effect not stated beside the values
[1] = biological target: Protein translocase subunit SecA (Escherichia coli (strain K12)) (UniProt P10408); experiment: Assay to Identify E. coli SecA ATPase Inhibitors; type: functional; details: 30 µM
[2] = biological target: T1, Ubiquitin-activating enzyme e1, putative (Leishmania donovani (strain BPK282A1)) (UniProt E9BSI1); experiment: Leishmania donovani Ubiquitin Activating Enzyme (LdE1); type: functional; details: 30 µM
T1 sequence (whole entry): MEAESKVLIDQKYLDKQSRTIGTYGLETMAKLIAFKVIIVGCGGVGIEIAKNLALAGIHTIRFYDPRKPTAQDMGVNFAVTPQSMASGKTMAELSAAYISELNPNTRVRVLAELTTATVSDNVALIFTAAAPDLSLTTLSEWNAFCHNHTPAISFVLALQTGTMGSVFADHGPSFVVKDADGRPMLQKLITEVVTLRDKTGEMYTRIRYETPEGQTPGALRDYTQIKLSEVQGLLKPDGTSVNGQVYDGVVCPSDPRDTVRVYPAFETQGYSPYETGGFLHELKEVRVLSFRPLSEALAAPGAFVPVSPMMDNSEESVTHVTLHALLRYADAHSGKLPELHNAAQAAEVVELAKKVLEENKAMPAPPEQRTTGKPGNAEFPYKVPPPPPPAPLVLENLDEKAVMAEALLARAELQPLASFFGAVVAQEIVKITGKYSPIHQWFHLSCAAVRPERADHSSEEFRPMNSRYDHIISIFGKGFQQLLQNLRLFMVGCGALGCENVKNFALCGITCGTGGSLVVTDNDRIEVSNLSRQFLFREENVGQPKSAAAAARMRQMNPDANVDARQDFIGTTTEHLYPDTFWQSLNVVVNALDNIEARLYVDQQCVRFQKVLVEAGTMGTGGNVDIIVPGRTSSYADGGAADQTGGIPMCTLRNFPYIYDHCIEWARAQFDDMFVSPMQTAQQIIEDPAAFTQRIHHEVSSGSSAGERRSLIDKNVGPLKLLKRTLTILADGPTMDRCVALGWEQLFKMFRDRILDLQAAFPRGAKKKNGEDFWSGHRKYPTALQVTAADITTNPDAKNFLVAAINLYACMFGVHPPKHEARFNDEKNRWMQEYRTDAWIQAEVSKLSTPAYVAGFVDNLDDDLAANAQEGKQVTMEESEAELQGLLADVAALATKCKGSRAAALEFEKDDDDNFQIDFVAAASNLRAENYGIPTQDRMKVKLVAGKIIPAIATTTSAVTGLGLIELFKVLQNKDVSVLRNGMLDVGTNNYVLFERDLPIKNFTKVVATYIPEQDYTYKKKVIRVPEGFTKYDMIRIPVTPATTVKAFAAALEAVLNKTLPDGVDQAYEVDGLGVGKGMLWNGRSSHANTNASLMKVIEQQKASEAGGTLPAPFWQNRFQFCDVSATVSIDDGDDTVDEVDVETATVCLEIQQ

[3] = biological target: AMP-activated protein kinase, AMPK (Homo sapiens) (UniProt P54646+O43741+P54619+Q9UGJ0+Q9Y478+Q13131+Q9UGI9); experiment: AMP-dependent Kinase enzyme assay. An in vitro enzyme assay that detects ADP turnover that is directly proportional to AMPK activity. This uses naive AMPK that is activated during the assay with MK-8722; type: functional; details: 30 µM
[4] = biological target: Sialic acid-binding Ig-like lectin 9 (Homo sapiens) (UniProt Q9Y336); experiment: Hs-Siglec9 ALPHAscreen SOP 20170721; details: 10 µM
Trypanosoma cruzi = experiment: Trypanosoma cruzi phosphomannomutase and mannose-1-phosphate guanylyltransferase assay; type: functional; details: 10 µM
[5] = biological target: T2, Arginase-2, mitochondrial (Homo sapiens) (UniProt P78540); experiment: in vitro enzyme assay to detect the production of urea directly proportional to the activity of Arginase II; type: functional; details: 33.3 µM; note: in the data most compounds retested in dose-response had high values
T2 sequence (whole entry): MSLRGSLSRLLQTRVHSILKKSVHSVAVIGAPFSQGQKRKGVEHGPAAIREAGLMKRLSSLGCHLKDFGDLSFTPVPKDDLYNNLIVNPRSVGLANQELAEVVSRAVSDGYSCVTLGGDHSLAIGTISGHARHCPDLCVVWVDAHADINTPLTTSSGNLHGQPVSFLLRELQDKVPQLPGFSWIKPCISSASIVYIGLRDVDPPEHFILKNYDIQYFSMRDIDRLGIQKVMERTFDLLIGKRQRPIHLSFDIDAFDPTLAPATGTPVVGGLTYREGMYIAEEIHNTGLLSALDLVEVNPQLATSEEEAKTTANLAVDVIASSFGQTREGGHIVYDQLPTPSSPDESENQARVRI

[6] = biological target: T3, Proteasome subunit beta (Trypanosoma cruzi) (UniProt O96673); experiment: Trypanosoma cruzi proteasome chymotrypsin-like activity (TcProtChymo) assay.; note: in the data most compounds retested in dose-response had high values; type: functional; details: 9.37 µM
T3 sequence (whole entry): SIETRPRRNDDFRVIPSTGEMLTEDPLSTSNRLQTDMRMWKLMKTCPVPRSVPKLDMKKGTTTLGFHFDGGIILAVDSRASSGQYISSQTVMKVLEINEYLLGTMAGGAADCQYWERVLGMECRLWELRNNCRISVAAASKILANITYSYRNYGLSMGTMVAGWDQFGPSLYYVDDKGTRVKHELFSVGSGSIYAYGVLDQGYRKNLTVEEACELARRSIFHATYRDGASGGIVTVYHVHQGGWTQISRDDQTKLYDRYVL

Homo sapiens = organism: Homo sapiens; experiment: To identify inhibition of the IFN signalling (Jak-Stat) pathway via expression of an eGFP reporter gene under the control of an IFN-stimulated response element (ISRE) containing MxA promoter.; type: functional; details: 30 µM
[7] = biological target: T4, Tyrosyl-tRNA synthetase, putative (Trypanosoma cruzi (strain CL Brener)) (UniProt Q4DSP6); experiment: Trypanosoma cruzi tyrosyl tRNA synthetase (TcYRS) _High Tyrosine SOP; type: functional; details: 30 µM; note: in the data most compounds retested in dose-response had high values
T4 sequence (whole entry): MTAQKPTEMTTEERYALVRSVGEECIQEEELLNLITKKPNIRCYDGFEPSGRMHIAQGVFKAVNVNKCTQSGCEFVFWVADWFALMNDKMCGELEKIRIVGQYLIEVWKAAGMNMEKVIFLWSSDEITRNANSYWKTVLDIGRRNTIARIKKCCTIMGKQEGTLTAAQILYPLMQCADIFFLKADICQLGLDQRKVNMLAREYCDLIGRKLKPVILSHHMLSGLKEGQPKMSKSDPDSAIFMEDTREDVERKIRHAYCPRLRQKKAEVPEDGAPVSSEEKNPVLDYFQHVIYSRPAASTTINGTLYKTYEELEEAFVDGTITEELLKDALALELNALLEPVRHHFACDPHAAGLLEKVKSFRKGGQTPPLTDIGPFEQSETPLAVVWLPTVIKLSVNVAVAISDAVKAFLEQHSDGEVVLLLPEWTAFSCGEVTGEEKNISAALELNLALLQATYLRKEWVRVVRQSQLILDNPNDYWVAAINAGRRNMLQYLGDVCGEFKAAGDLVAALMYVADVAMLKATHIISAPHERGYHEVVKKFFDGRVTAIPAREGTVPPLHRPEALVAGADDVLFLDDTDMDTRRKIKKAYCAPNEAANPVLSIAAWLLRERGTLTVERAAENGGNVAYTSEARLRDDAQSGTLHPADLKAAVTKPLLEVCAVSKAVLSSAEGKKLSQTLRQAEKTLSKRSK

[8] = biological target: T4, Tyrosyl-tRNA synthetase, putative (Trypanosoma cruzi (strain CL Brener)); experiment: Trypanosoma cruzi tyrosyl tRNA synthetase (TcYRS) SOP; type: functional; details: 30 µM
[9] = biological target: Chromo domain-containing protein 1 (Saccharomyces cerevisiae (strain ATCC 204508 / S288c) (Baker's yeast)) (UniProt P32657); experiment: ScCHD-1 Enzyme Inhibition Assay; type: functional; details: 30 µM; note: in the data most compounds retested in dose-response had high values
Chain of Chromo domain-containing protein 1 (Saccharomyces cerevisiae (strain ATCC 204508 / S288c) (Baker's yeast)) (P32657 whole entry, the tested form may be a part): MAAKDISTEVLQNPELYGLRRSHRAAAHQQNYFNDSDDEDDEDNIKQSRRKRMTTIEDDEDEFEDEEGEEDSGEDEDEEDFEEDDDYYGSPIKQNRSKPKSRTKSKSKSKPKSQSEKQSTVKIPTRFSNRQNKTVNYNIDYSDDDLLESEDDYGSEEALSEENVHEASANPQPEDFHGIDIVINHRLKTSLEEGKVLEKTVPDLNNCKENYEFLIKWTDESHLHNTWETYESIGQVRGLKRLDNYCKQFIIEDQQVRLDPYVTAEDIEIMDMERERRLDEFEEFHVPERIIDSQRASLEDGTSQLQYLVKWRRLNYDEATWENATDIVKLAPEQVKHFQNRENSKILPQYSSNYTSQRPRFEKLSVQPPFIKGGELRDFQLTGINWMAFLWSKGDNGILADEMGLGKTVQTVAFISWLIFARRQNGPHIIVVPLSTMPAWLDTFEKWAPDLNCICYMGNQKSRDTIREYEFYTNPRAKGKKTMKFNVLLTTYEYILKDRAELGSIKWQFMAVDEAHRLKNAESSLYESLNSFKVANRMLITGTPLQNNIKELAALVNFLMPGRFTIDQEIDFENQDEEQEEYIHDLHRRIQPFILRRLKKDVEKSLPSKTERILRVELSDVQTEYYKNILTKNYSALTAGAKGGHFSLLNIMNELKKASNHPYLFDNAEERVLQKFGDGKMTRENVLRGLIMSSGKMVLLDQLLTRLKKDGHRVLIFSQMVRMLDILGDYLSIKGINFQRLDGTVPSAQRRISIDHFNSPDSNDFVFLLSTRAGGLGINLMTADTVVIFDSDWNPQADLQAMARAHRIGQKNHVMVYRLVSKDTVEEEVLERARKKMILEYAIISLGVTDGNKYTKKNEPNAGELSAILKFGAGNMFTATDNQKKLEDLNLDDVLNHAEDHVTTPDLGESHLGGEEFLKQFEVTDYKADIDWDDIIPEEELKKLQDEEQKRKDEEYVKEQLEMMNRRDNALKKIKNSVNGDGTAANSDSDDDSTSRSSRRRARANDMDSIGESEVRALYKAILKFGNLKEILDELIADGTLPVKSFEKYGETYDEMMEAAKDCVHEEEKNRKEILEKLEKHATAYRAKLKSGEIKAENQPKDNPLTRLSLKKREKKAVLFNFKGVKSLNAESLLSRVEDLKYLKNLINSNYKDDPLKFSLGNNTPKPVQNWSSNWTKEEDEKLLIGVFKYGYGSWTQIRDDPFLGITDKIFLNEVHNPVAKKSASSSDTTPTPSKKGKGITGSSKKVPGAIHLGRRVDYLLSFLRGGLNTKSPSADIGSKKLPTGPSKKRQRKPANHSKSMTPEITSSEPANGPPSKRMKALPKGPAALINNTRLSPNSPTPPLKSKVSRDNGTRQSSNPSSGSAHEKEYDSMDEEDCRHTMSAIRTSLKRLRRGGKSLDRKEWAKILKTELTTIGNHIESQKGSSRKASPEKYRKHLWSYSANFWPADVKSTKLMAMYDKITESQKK

Chain of Protein translocase subunit SecA (Escherichia coli (strain K12)) (P10408 whole entry): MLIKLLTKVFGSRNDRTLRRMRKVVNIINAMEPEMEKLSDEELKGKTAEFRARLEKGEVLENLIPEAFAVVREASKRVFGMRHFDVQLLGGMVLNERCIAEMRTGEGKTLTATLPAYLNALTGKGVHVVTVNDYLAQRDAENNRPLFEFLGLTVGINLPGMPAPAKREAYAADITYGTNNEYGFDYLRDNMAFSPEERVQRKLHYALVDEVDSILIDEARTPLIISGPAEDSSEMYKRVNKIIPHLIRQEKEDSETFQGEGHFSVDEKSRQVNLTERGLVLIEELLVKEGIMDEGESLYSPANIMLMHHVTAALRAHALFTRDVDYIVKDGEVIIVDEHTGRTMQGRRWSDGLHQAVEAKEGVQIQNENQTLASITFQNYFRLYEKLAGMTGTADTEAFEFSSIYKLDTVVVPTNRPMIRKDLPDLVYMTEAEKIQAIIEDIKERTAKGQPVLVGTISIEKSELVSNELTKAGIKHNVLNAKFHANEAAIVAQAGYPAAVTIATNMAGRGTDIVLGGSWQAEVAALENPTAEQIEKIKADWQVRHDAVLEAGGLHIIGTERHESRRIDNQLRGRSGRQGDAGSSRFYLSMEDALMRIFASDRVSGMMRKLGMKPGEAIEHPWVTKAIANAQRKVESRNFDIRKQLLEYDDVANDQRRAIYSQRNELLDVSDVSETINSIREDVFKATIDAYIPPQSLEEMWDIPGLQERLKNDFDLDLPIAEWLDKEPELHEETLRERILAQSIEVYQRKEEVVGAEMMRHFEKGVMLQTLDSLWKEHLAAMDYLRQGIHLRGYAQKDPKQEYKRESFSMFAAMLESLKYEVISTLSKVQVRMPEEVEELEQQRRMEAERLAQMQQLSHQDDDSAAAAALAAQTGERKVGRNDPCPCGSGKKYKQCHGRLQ
Chain of Sialic acid-binding Ig-like lectin 9 (Homo sapiens) (Q9Y336 whole entry): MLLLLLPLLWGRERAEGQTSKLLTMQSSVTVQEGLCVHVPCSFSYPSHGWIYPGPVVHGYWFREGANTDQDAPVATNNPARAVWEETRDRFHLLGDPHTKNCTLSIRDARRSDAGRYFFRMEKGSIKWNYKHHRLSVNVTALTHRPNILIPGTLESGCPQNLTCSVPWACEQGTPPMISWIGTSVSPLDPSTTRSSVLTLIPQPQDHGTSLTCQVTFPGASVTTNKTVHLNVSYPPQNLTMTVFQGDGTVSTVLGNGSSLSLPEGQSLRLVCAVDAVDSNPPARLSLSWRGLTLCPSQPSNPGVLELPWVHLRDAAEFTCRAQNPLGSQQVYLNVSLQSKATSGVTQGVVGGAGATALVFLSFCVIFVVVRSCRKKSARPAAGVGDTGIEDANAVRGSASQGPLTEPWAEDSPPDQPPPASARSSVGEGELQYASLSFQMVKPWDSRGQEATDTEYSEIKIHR

| SMILES | Percent Effect [1] [%] | Percent Effect [2] [%] | Percent Effect [3] [%] | Percent Effect [4] [%] | Percent Effect (Trypanosoma cruzi) [%] | Percent Effect [5] [%] | Percent Effect [6] [%] | Percent Effect (Homo sapiens) [%] | Percent Effect [7] [%] | Percent Effect [8] [%] | Percent Effect [9] [%] |
| --- | --- | --- | --- | --- | --- | --- | --- | --- | --- | --- | --- |
| N#Cc1ccc(N2CCN(C(=O)c3cc(C4CC4)[nH]n3)CC2)c(F)c1 | -6.31 | 8.11 | -4.12 | 19.3 | 5.29 | -4.99 | -0.179 | 7.83 | 4.95 | 23.2 | -7.65 |
| CC(C)CN1CCCC2(CCN(C(=O)c3cnccn3)C2)C1 (stereo not given) | 2.12 | -2.6 | -0.541 | 2.48 | -4.24 | -3.23 | 3.13 | 0.321 | 3.17 | -3.85 | -5.96 |
| Cc1noc(C(C)C)c1C(=O)NCc1cc(F)cc(F)c1 | -3.99 | 15.6 | 7.66 | -1.87 | -7.12 | 3.92 | 11.5 | 17.8 | 3.88 | 14.6 | -9.23 |
| COCCOc1ccc(NC(=O)C2CCCN(C(N)=O)C2)cn1 (stereo not given) | -4.58 | 7.59 | 0.0742 | 4.56 | -6.33 | 1.52 | 5.82 | 22.6 | -0.493 | -1.27 | -5.42 |
| O=C(c1ccc2c(c1)COC2)N1CCC(Nc2cccnn2)CC1 | -4.96 | 13 | -6.23 | 11.4 | 5.06 | -3.56 | 1.52 | 21.5 | 8.74 | 24.4 | -7.05 |
| CCO[C@@H]1CO[C@@]2(CCCN(Cc3scnc3C)C2)C1 | -2.88 | 0 | -3.01 | 9.05 | 7.14 | -5.19 | 9.85 | 3.99 | -4.17 | 3.7 | -0.793 |
| CN(C)CCNC(=O)c1ccc(OC2CCN(S(C)(=O)=O)CC2)c(Cl)c1 | -6.99 | 18.9 | -3.92 | 19.3 | 8.5 | 3.23 | 13.8 | -5.52 | 7.53 | 21 | -4.57 |
| CCC(CO)N(Cc1ccccn1)C(=O)c1ccc2c(c1)CCO2 (stereo not given) | -5.75 | 10.7 | -10.8 | 36.5 | 7.89 | 15.6 | 13.4 | 12.5 | 0.546 | 16.1 | -5.21 |
| Cc1nc(CN2C(=O)C[C@@H]3[C@@H]2CCN3C(=O)C2CCOCC2)cs1 | -0.279 | 8.22 | -5.72 | 3.96 | 4.17 | -5.19 | 8.82 | -4.21 | 1.04 | -3.7 | -3.04 |
| Cc1ncc(CNC(=O)CCOc2ccccc2)c(C2CCCN2C)n1 (stereo not given) | -0.839 | -1.35 | 18.7 | 7.48 | -6.32 | 3.02 | 6.08 | 12.3 | 1.07 | 1.3 | -1.9 |
| O=C([C@@H]1C[C@@H]2CCN(CCc3ccccc3)C[C@H]2O1)N1CCCC1 | 1.08 | 8 | 15 | -9.77 | -7.09 | 8.62 | 14.7 | -9.49 | 4.25 | 8.97 | 0.575 |
| CCCn1[nH]cc/c1=N\C(=O)CN1CCCC1c1c(C)nn(C)c1C (stereo not given) | -4.29 | 2.7 | -27.7 | 15.7 | 7.45 | 6.81 | 3.78 | -0.266 | 3.45 | 13.6 | -10.6 |
| CCOC(CC)C(=O)NCc1ccnc(Oc2ccc(F)cc2)c1 (stereo not given) | -0.936 | -2.7 | -2.91 | 0.458 | -3.28 | 4.29 | 11 | 9.46 | 7.94 | 12.2 | -1.51 |
| Cc1cc(CN(C)C(=O)C2CCS(=O)(=O)C2)no1 (stereo not given) | 0.281 | 18.2 | -1.29 | -9.12 | 4.21 | 2.74 | 14 | 31.4 | 5.71 | 21.2 | -8.16 |
| CC(C)c1nnc2n1CCN(C(=O)c1ccc(CN(C)C)cc1)C2 | -3.27 | -2.6 | -13.6 | -5.41 | -2.84 | 1.47 | 12.5 | 22.6 | 0.952 | -2.35 | -18.4 |
| COC(=O)c1cccc(OCCn2nc(-c3cccs3)oc2=O)c1 | -3.91 | -5.41 | -4.63 | 7.61 | -4.36 | -3.14 | 1.44 | 22.8 | -16.8 | -6.1 | 3.23 |
| CC(C)n1ccnc1C1CCCN(c2ccnc3ccccc23)C1 (stereo not given) | -5.45 | 2.67 | 3.66 | 2 | -0.487 | -1.04 | 1.57 | 53.9 | 7.1 | 6.17 | -6.66 |
| O=C(Cn1cc(I)cn1)N1CCc2ccccc2C1 | 0.654 | -12 | 6.11 | 2.56 | -2.55 | -10 | 6.1 | 2.17 | 2.12 | -2.56 | -2.67 |
| CS(=O)(=O)N1CCCC12CCCN(S(=O)(=O)c1ccc(F)cc1)C2 (stereo not given) | -3.85 | 5.41 | -33.3 | -0.0111 | -5.18 | 1.24 | 10.7 | -4.37 | 6.45 | 6.17 | -9.7 |
| CCOc1nnc(CN(C)C2CCCN(c3cccnn3)C2)s1 (stereo not given) | -2.38 | 10.5 | -2.62 | -6.38 | 7.5 | -11.8 | 17.9 | -12.4 | 7.45 | 18.2 | -4.02 |

Source: ChEMBL document CHEMBL3988442, “University of Dundee, Small-Polar-MMV Screening Library” (2021)
